Furin inhibitor – blocks human furin protease activity | AID 463115 | hit rate 0.061% among 220,000 | P09958 | inhibition, % at 20 µM or 30 µM | purified furin, fluorogenic substrate cleavage; in the data active = inhibition above about 25%
PGE2 EP2 inh – EP2 receptor (human) inhibition; P43116; C6 glioma cells expressing human EP2, cAMP TR-FRET; cells stimulated with saturating PGE2; inhibition, % at 25 µM; hit rate 0.52% among 260,000; AID 1422;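 active = percent inhibition above 40 after rounding to a whole number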;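 note: rat C6 glioma host cells with rolipram phosphodiesterase inhibitor present; the protocol text gives 20 µM as final concentration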
Target sequence (P43116 whole entry, looked up): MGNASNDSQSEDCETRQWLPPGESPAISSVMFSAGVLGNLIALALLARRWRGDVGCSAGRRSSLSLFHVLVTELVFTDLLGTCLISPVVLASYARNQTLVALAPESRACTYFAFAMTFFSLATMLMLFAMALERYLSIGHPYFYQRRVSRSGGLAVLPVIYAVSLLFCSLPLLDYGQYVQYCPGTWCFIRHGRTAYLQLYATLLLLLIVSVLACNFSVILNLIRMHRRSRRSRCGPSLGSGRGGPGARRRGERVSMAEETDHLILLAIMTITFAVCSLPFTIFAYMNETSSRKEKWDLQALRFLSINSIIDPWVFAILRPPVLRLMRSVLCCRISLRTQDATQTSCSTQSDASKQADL
Pf gametocyte – inhibitors of late stage P. falciparum gametocyte viability | P. falciparum stage V gametocytes, ATP luminescence, 24 h | inhibition, % at 10.9 µM | hit rate 0.065% among 150,000 | AID 743093;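 active = inhibition above the mean plus 3 SD of compounds within the control limits, set per campaign, cut at about 38% in these data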
EP2 modulator – EP2 receptor (human) modulation. P43116. EP2-expressing cells, cAMP HTRF FRET, PGE2 co-stimulation. hit rate 0.83% among 260,000. induction, % at 25 µM. AID 940;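 active = compounds whose cAMP rise, as percent of the full-agonist control response, exceeds 60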;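 note: rat C6 glioma line stably carrying human EP2 under a CMV promoter; the protocol text gives 20 µM as final concentration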
HSV augment – HSV replication enhancement; hit rate 0.005% among 220,000; HSV replication augmentation in cells, fold increase; AID 1956; maximum fold increase; in the data active = maximum fold increase above about 1.5; tested in PC3 cells
Hits are given with their value; 0 = inactive; - = no result shown; ! = a repeat was not active. A selection: hits, their analogues and other compounds. The true share with any hit is near 1.4%.

SMILES	Furin inhibitor	PGE2 EP2 inh	Pf gametocyte	EP2 modulator	HSV augment
CN1C(CC(=O)Nc2ccc(Cl)cc2Cl)c2ccccc2CC1(C)C (centres undefined)	0	0	0	61	0
Cc1ccccc1N1OC2C(=O)N(c3ccc(F)cc3)C(=O)C2C1c1ccccn1 (centres undefined)	0	0	-	0	0
COCCN1C(=O)C(O)=C(C(=O)c2cccs2)C1c1ccccc1 (centres undefined)	0	0	0	0	0
O=C(O)c1ccc(-c2cccc(Cl)c2)o1	0	0	0	-	0
COC(=O)C(C(=O)OC)=C(/C=C/N(C)C)N(C)C	0	0	0	0	0
O=C(Nc1ccccc1Cl)c1ccccc1Cc1ccccc1	0	0	0	64	0
COc1ccc(OCC(=O)NC(=S)Nc2ccc(S(=O)(=O)Nc3cc(OC)nc(OC)n3)cc2)cc1	0	64	0	0	0
COc1ccc(NC(=O)N(C2CCCCC2)C(C)c2ccco2)c(OC)c1 (centres undefined)	0	0	-	61	0
COc1nccnc1NS(=O)(=O)c1ccc(NC(=S)NC(=O)/C=C/c2ccc(F)cc2)cc1	0	66	0	0	0
CCC(C(=O)OC)n1c(-c2ccccc2)nc2ccccc2c1=O (centres undefined)	0	0	0	69!	0
CN1C(=O)/C(=C\C(=O)c2cccs2)c2ccccc21	0	60	0	0	0
N#Cc1nc(-c2ccc(OCc3ccccc3)cc2)oc1NCCCn1ccnc1	0	40	-	0	0
Cc1ccc(-n2c(CSc3nc(C)cc(C)n3)nnc2SCC(=O)NCc2ccco2)cc1	0	0	0	0	0
O=C(CSc1nnc(-c2ccncc2)n1Cc1ccco1)c1ccc(Cl)cc1	0	0	-	0	0
Cn1c(=O)c2c(nc(NCCCN3CCOCC3)n2Cc2cccc(Cl)c2)n(C)c1=O	0	0	0	-	0
Cc1ccc(S(=O)(=O)NN2C(=O)c3ccccc3NC2(C)C)cc1	0	0	0	0	0
O=[N+]([O-])c1ccc2c(N=Nc3ccc4ccccc4c3O)c(O)cc(S(=O)(=O)O)c2c1	-	51	-	0	-
O=C(NCc1ccccc1Cl)c1ccc2c(=O)n(CCCN3CCCC3=O)c(=S)[nH]c2c1	0	0	0	0	0
COc1ccc(C)cc1NC(=O)N1CCCc2ccccc21	0	0	0	61	0
COc1ccc(C(=O)CC(CC(=O)c2ccc(OC)cc2)C(=O)O)cc1	-	-	0	-	-
C[C@H]1CCCC2(CC[N+](C)(CCC[N+](C)(C)C)CC2)C1 (some centres undefined)	-	48	-	0	-
CC(C)/C=N/Nc1nc2c(c(=O)n(C)c(=O)n2C)n1C	0	0	0	0	0
CCC(=O)NC(=S)Nc1cc(C(=O)O)ccc1OC	0	0	0	0	0
COc1cc(N=c2ssnc2Cl)cc(OC)c1OC	0	130	0	0	0
CN1CCN(S(=O)(=O)c2ccc(NC(=O)Nc3cccc(Cl)c3)cc2)CC1	0	43	-	0	0
SMILES	Furin inhibitor	PGE2 EP2 inh	Pf gametocyte	EP2 modulator	HSV augment
O[N+]1=CC=CCC1=S.On1ccccc1=S.[Zn]	-	118	-	0	-
Cc1ccc(S(=O)(=O)c2ccc(C)cc2)cc1	0	0	0	0	-
CS(=O)(=O)c1ccc(N)c(SSc2cc(S(C)(=O)=O)ccc2N)c1	-	-	0	-	-
Cc1cc2nc(SCC(=O)N(C)C)c3c(c2cc1C)CCCC3	0	0	0	62	0
COc1ccc(CCNC(=O)C2CC(c3c(Cl)cccc3Cl)=NO2)cc1 (centres undefined)	0	0	0	0	0
Cc1c(N=C/C=C2/N(C)c3ccccc3C2(C)C)c(=O)n(-c2ccccc2)n1C	26	0	0	0	0
Cc1ccc(C)c(S(=O)(=O)N2CCN(CC(=O)Nc3cc(C)on3)CC2)c1	0	0	0	0	0
O=C(NCCCn1ccnc1)c1cc([N+](=O)[O-])cc([N+](=O)[O-])c1	0	0	0	0	0
CCN(CC)c1ncnc2scc(C3COc4ccccc4O3)c12 (centres undefined)	0	0	-	64	0
CCNC(=O)Nn1c(-c2ccccc2)nc2ccccc2c1=O	0	0	0	0	0
CCSc1nc2sc3c(c2c(=O)n1C)CCCC3	-	0	-	61	-
Fc1ccc(N=c2ssnc2Cl)c(F)c1	0	0	0	0	0
CC(=O)Nc1sc2c(c1C#N)CCC(C)C2 (centres undefined)	0	0	0	0	0
CCCOC(=O)C1=C(C)NC2=C(C(=O)CCC2)C1c1cccc(OC)c1OC (centres undefined)	0	0	-	0	0
O=C(O)CNC(=O)[C@H]1NC(C(F)(F)F)(C(F)(F)F)OC1(C(F)(F)F)C(F)(F)F	-	42	-	0	-

Source: PubChem (several laboratories)
